# Assay results: PubChem BioAssay (NCI)
# Where “and” joins values, the source holds several entries; their conditions need not be identical. Identical values can stand only once. The panel holds about 83,000 compounds, 20% with a hit somewhere; the sample as a whole holds those more often.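 Percent growth is the endpoint: 0 to 100 indicates growth inhibition (40 means 60% inhibition), 0 means no net growth, and negative values indicate cell death.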 Calls of active or inactive are those of the source. Rule for the calls: active = growth percent below 10; inactive = the rest.
# Tested on: MDA-MB-468 breast
# Test: NCI-60 one-dose screen, 48 h (100 = growth as untreated, 0 = no growth, -100 = all killed)
smiles,measurement,setting,value
CCCCCCCC12Cc3ccccc3C1=Nc1c(c3ccccc3n1C)C2=O (centres undefined),growth,10 µM unless noted,97.3% (inactive)
O=C(NC(CSSCC(NC(=O)OCc1ccccc1)C(=O)O)C(=O)O)OCc1ccccc1 (centres undefined),growth,10 µM unless noted,84.5% (inactive) and 102% (inactive)
NS(=O)(=O)c1cc(Br)c2c(c1)S(=O)(=O)NCN2,growth,10 µM unless noted,126% (inactive)
CS(=O)(=O)CCNCc1ccc(-c2ccc3ncnc(Nc4ccc(OCc5cccc(F)c5)c(Cl)c4)c3c2)o1,growth,10 µM unless noted,-56.5% (active)
CC(=O)Nc1ccc(OC(C)=O)cc1,growth,10 µM unless noted,5.17% (active) and 92.5% (inactive)
COc1ccc(/C=C2\COc3ccc(O)cc3C2=O)cc1OC,growth,10 µM unless noted,103% (inactive)
N#CCCCCCn1c2ccccc2c2c3c(c4c5ccccc5[nH]c4c21)C(=O)N(O)C3=O,growth,10 µM unless noted,-32% (active)
CCN1C(=O)N(CC)C2C1NN=c1s/c(=C3\C(=O)N(CCc4ccccc4)c4ccccc43)c(=O)n12 (centres undefined),growth,10 µM unless noted,-11.3% (active)
Cc1ccc(OCc2occc2C(=O)N2CCOCC2)cc1,growth,10 µM unless noted,103% (inactive)
Cc1ccc(Cn2cc(COc3ccc4c5ccnc(C)c5n(CCCc5ccccc5)c4c3)nn2)cc1,growth,10 µM unless noted,99% (inactive)
CCCCCN1C=C/C(=C\C(=O)N(C)c2ccc(OC(F)(F)F)cc2)c2ccccc21,growth,10 µM unless noted,80.4% (inactive)
O=C(c1ccc(F)c(Cl)c1)N1c2ccccc2Sc2ccccc21,growth,10 µM unless noted,63.1% (inactive)
CN(c1ccccc1)c1ccc2c(c1)OCCC21CC1Nc1cnccc1C(=O)O (centres undefined),growth,10 µM unless noted,72.3% (inactive)
Cc1cc(N(CCNc2ccnc3cc(Cl)ccc23)Cc2cccs2)nc(Cl)n1,growth,10 µM unless noted,-65.2% (active)
O=C1c2ccccc2C(=O)c2c1ccc1c(=O)n(-c3ccccc3C(F)(F)F)nnc21,growth,10 µM unless noted,-50.3% (active)
COc1ccc(/C=C/C(=C/c2c(O)[nH]c3cc(Br)ccc23)N=O)cc1,growth,10 µM unless noted,114% (inactive)
Fc1ccc2[nH]cc(-c3nc(-c4c[nH]c5ncccc45)cs3)c2c1,growth,10 µM unless noted,34.9% (inactive)
CC(C)[C@]12O[C@H]1[C@@H]1O[C@]13[C@]1(O[C@H]1C[C@H]1C4=C(CC[C@@]13C)C(=O)OC4)[C@@H]2OC(=O)CN(C)C,growth,10 µM unless noted,-55.2% (active)
COc1cccc(C(=O)Cn2cc(/C=C(\C#N)S(=O)(=O)c3ccccc3)c3ccccc32)c1,growth,10 µM unless noted,104% (inactive)
O=C1[C@H]2Cc3c([nH]c4ccccc34)[C@@H](c3ccc(Br)cc3)N2C(=O)CN1C1CCN(Cc2ccccc2)CC1,growth,10 µM unless noted,-4.01% (active)
Nc1ccn(C2O[C@H](CO)[C@@H](O)[C@H]2O)c(=O)n1 (some centres undefined),growth,10 µM unless noted,96.8% (inactive)
COc1cc(NS(=O)(=O)C(C)C)cc(-c2cc(-c3ccc(N4CCNCC4)cc3)cnc2N)c1,growth,10 µM unless noted,92.2% (inactive)
CC[C@H](C)[C@@H]1NC(=O)[C@H]([C@@H](C)O)NC(=O)C(Cc2ccccc2)NC(=O)[C@@H]2CCCN2C(=O)C(C(C)C)NC(=O)C(Cc2ccccc2)NC(=O)CNC(=O)[C@@H]2CCCN2C1=O (some centres undefined),growth,10 µM unless noted,53% (inactive)
C#CCNC(=O)[C@H](Cc1ccccc1)NC(=O)[C@]12CC[C@@H](C(=C)C)[C@@H]1[C@H]1CC[C@@H]3[C@@]4(C)Cc5c([nH]c6ccccc56)C(C)(C)[C@@H]4CC[C@@]3(C)[C@]1(C)CC2,growth,10 µM unless noted,97.9% (inactive)
COc1ccc(-c2n[nH]nc2-c2cc(OC)c3c(c2)OCO3)cc1,growth,10 µM unless noted,38.6% (inactive)
Cc1cc(Br)nnc1Br,growth,10 µM unless noted,101% (inactive)
CC(=O)c1cc2c(N)c(C(=O)Nc3ccccn3)sc2nc1C,growth,10 µM unless noted,57.3% (inactive)
CCN(CC)CCCC(C)Nc1cnc(C(=O)Nc2cc(C)cc3cccnc23)cn1 (centres undefined),growth,10 µM unless noted,9.36% (active)
O=S(=O)(NCCNc1cc(-c2c(-c3cccc(O)c3)nc3sccn23)ccn1)c1ccc(Cl)cc1,growth,10 µM unless noted,51.5% (inactive)
COc1cc(OC)cc(C(=O)C[n+]2cccc3cc[nH]c32)c1,growth,10 µM unless noted,90.9% (inactive)
COC(CCP(=O)(c1ccccc1)c1ccccc1)(C(=O)c1ccccc1)c1ccccc1 (centres undefined),growth,10 µM unless noted,54.7% (inactive)
C=C1C(=O)O[C@H]2[C@H]1CC/C(COC(=O)NCc1ccc(Cn3c(=O)sn(CCCC)c3=O)cc1)=C\CC[C@@]1(C)O[C@@H]21,growth,10 µM unless noted,12.2% (inactive)
COc1cc(/C=N/Nc2ccc(Br)cc2)cc(OC)c1OC,growth,10 µM unless noted,49.5% (inactive)
CNC(=O)c1c(NC(=O)c2ccc(C(C)(C)C)cc2)sc2c1CCC(=O)C2,growth,10 µM unless noted,3.25% (active)
CCCNc1ccc(C2=NCCCN2)cc1,growth,10 µM unless noted,87.9% (inactive)
CCCCCCCCCCCCCCCCOc1ccccc1NC(=O)CC(C)=O,growth,10 µM unless noted,111% (inactive)
COC(=O)C1(C)COP(=O)(Nc2ccc(OC)cc2)OC1 (centres undefined),growth,10 µM unless noted,106% (inactive)
O=C(CCCCCCCn1cc(-c2cccnc2)nn1)Nc1ccccc1-c1ccccc1,growth,10 µM unless noted,48.2% (inactive)
CN(C)CCCNC(=O)c1cncnc1Nc1ccc(OCc2cccc(F)c2)c(Cl)c1,growth,10 µM unless noted,-7.83% (active)
CCC(=O)OCc1ccc(OC)cc1,growth,10 µM unless noted,87.3% (inactive)
CC(=O)Nc1cc(F)cc(C(F)(F)F)c1Cl,growth,10 µM unless noted,86.3% (inactive)
NCCNc1nc(Nc2ccc(-c3nc4ccccc4[nH]3)cc2)c2cn[nH]c2n1,growth,10 µM unless noted,57.2% (inactive)
CC(=O)Nc1nc(C)c(C(=O)N/N=C/N2CCCCC2)s1,growth,10 µM unless noted,101% (inactive)
Cc1cc(NS(=O)(=O)c2ccc(N=Nc3cc(N=Nc4ccc(S(=O)(=O)Nc5cc(C)nc(C)n5)cc4)c4c(NC(=O)C(Cl)Cl)cccc4c3OC(=O)C(Cl)Cl)cc2)nc(C)n1 (tested in a mixture with another compound),growth,10 µM unless noted,103% (inactive) and 78.5% (inactive)
N#Cc1cnn2c(-c3ccc(Cl)cc3)nc(NCCc3ccccc3)nc12,growth,10 µM unless noted,110% (inactive)
O=[N+]([O-])c1ccc(-c2noc(-c3cccs3)n2)cc1,growth,10 µM unless noted,56.6% (inactive)
O=C1/C(=C/c2cccc3cnccc23)Cc2cc(F)ccc21,growth,10 µM unless noted,65.2% (inactive)
CC[C@]1(O)C[C@@H]2CN(Cc3c([nH]c4ccccc34)[C@@](C(=O)OC)(c3cc4c(cc3OC)N(C)[C@H]3[C@@](O)(C(=O)OC)[C@H](OC(C)=O)[C@]5(CC)[C@@H]6C[C@@H]6CN6CC[C@]43[C@@H]65)C2)C1,growth,10 µM unless noted,8.25% (active)
COc1cc(/C=C/C(=O)c2ccc(Cl)cc2)ccc1Oc1nc(NCCO)nc(N2CCOCC2)n1,growth,10 µM unless noted,91.5% (inactive)
O=C(Nc1ccccc1)P(=O)(O)c1ccccc1,growth,10 µM unless noted,94.3% (inactive)
COc1ccc2c(c1)Oc1nc(N)c(C#N)c(N)c1C2Sc1ccc(O)cc1 (centres undefined),growth,10 µM unless noted,18.8% (inactive)
CCN(CC)CCNC(Cc1ccccc1)c1ccc(OCc2ccccc2)cc1 (centres undefined),growth,10 µM unless noted,66.4% (inactive)
O=C(CCCNC(=O)c1nc(-c2ccccc2)n(-c2ccccc2)n1)NO,growth,10 µM unless noted,98.8% (inactive)
OC(c1cc2ccc(C(F)(F)F)cc2c2cc(C(F)(F)F)ccc12)C1CCCCN1 (centres undefined),growth,10 µM unless noted,-74% (active)
O=C1CCNC1,growth,10 µM unless noted,107% (inactive)
O=C(Nc1ccc(NS(=O)(=O)c2ccc(F)cc2)cc1)C12CC3CC(CC(C3)C1)C2,growth,10 µM unless noted,96.5% (inactive)
O=C1/C(=C\c2cn(CC(O)CN3CCCCC3)c3ccccc23)c2ccccc2N1c1c(Cl)cccc1Cl (centres undefined),growth,10 µM unless noted,-93.3% (active)
CC1=CCC(OC(=O)C(C)(O)CCC(O)(C(=O)OC2(C)C=CC(O)(C(C)C)CC2)C(C)C)(C(C)C)CC1 (centres undefined),growth,10 µM unless noted,107% (inactive)
O=Cc1c(OCc2cnnn2CC(=O)Nc2ccc(Cl)cc2)ccc2ccccc12,growth,10 µM unless noted,104% (inactive)
Cc1cc(N(CCCNc2ccnc3cc(Cl)ccc23)Cc2ccccn2)nc(N2CCCC2)n1,growth,10 µM unless noted,88.3% (inactive)
CC(/C=N/NC(N)=S)Cc1ccc(C(C)C)cc1 (centres undefined),growth,10 µM unless noted,42.1% (inactive)
Oc1ccc(-c2nnc(SCc3ccc(O)c4ncccc34)n2-c2ccccc2)cc1,growth,10 µM unless noted,-13.6% (active)
O=C(c1ccc(F)c(F)c1Nc1ccc(I)cc1F)N1CC(O)([C@@H]2CCCCN2)C1,growth,10 µM unless noted,25.2% (inactive)
Nc1ccccc1NC(=O)c1ccc(CN2CCC/C(=C\c3ccccn3)C2=O)cc1,growth,10 µM unless noted,-6.37% (active)
CCCCCCCCCCCCCCCCCC[S+](C)CC (centres undefined),growth,10 µM unless noted,-42.5% (active)
COc1cccc2cc(-c3cc4ccccc4[nH]3)/c(=N\NC(=O)c3ccc(Cl)cc3)oc12,growth,10 µM unless noted,-2.01% (active)
COc1ccc(C2=C(c3cccc(OC)c3)C(=O)c3ccc(C)nc3C2=O)cc1,growth,10 µM unless noted,-60.8% (active)
Nc1ccc(N)c2c1C(=O)c1cccc([N+](=O)[O-])c1C2=O,growth,10 µM unless noted,54.8% (inactive)
Cc1ccc(-c2nc([P+](c3ccccc3)(c3ccccc3)c3ccccc3)c(S(=O)(=O)c3ccc(C)cc3)o2)cc1,growth,10 µM unless noted,-21.5% (active)
COc1ccc(C2CC(c3cccc(Nc4ccnc5cc(Cl)ccc45)c3)=NN2C=O)cc1 (centres undefined),growth,10 µM unless noted,7.85% (active)
O=C(c1ccccc1)c1cccc(C(Br)Br)c1,growth,10 µM unless noted,92.5% (inactive)
CC(=O)C(C(C)=O)C(c1ccccc1)C(C(C)=O)C(C)=O,growth,10 µM unless noted,98.6% (inactive)
O=C1CCC2=C3C4CCCCC4C(=O)C4CCCC(OC2C1)C34 (centres undefined),growth,10 µM unless noted,33.3% (inactive)
CCOc1ccccc1/C=N/Nc1nc2ccccc2o1,growth,10 µM unless noted,28.1% (inactive)
CCCCCCCCCCCCCCCCCCOc1ccccc1CC(=O)OCC[N+]1(C)CCCC1,growth,10 µM unless noted,-23.8% (active)
S=C1SCN(Cc2ccccc2)CN1Cc1ccco1,growth,10 µM unless noted,31.9% (inactive)
O=C(O)c1sccc1O,growth,10 µM,76.3% (inactive)
same,growth,100 µM,10.8% (inactive)
CC(=O)/C=C/c1ccc(N(CCO)Cc2ccc(C(C)(C)C)cc2)cc1,growth,10 µM,73.8% (inactive)
same,growth,100 µM,-71% (active)
CCOC(CN1CCN(CC(C)C(=O)c2ccccc2)CC1)c1ccccc1 (centres undefined),growth,10 µM unless noted,87.2% (inactive)
CC(=O)/C=C/c1ccc(OCc2ccc(C(C)(C)C)cc2)cc1,growth,10 µM,47.7% (inactive)
same,growth,100 µM,-0.894% (active)
ClCCOCCOc1ccc(C2CCCCC2)cc1,growth,10 µM unless noted,91.2% (inactive)
